Data reported in paper PMC7819943, “Rice protein-binding microarrays: a tool to detect cis-acting elements near promoter regions in rice”.
Over roughly 35,000 sequences, “fluorescence intensity (a.u.)” has its median near 10,000; the highest 2% begin near 52,000. Many of the other results were omitted from the sample, so the highest values are more common in it than they were.

The sequences below were run against T1, OsWOX13 (Oryza sativa, UniProt Q5QMM3 1-267) (assay: protein-binding microarray (RPBM); PBS, 2% BSA, 51.3 ng/ul salmon testes DNA, 50 uM zinc acetate, 200 nM TF, 25 C, 1 h; high values mean tight binding). Settings: protein: recombinant; tags: N-terminal polyhistidine and DsRed monomer fusion (pET32a); label: CyDye5-dUTP incorporated in the synthesized complementary strand; 3' TTTTT single-stranded linker to array surface; dsDNA, one strand shown.
T1 sequence: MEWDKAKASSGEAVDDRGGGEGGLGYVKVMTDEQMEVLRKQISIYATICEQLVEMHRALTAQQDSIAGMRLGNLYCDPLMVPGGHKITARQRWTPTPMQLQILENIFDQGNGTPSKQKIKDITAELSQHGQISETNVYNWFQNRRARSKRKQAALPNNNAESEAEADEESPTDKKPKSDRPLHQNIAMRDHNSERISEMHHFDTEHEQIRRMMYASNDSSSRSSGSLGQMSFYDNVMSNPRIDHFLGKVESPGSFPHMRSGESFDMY
How it was run: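 The binding signal for each feature is its fluorescence intensity in arbitrary units. An Axon 4000B scanner was used to read a custom Agilent array that had been made double-stranded with Cy5-dUTP primer extension, blocked with 2% BSA, incubated at 25 °C for 1 h with 200 nM protein in PBS, 2% BSA, salmon testes DNA and 50 µM zinc acetate, and washed. The protein was an N-terminal polyhistidine–DsRed transcription factor fusion from E. coli BL21-CodonPlus, purified on Ni–NTA.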
For “CCATTAAATGCACAATGACACAATTTGAGGATCAGTTTAGCGGAGTCACCTAGTGCAG”, the binding signal was 3340 fluorescence intensity (a.u.).
In the case of “TTTCAGCACATCATTCCAATTTCAATCATATTTCCAAACTCGGAGTCACCTAGTGCAG”, the binding signal is reported as 4200 fluorescence intensity (a.u.).
In the case of “TTTAGTATATAATAGATAGATAGATAGAAGATTTGTACTACGGAGTCACCTAGTGCAG”, the binding signal is reported as 4500 fluorescence intensity (a.u.).
“ACTGATAACAAAATAATTTATAGGTAAAACTTTTAATATGCGGAGTCACCTAGTGCAG” was tested, and the binding signal was 7340 fluorescence intensity (a.u.).
“TGTGATTTATATCGTGGAAGATGATGGCTTGGCGGTATAGCGGAGTCACCTAGTGCAG” was tested, and the binding signal was 36300 fluorescence intensity (a.u.).
“TGAAATAATTAATTAAATTATCATTAAGCCCCAAACCGAGCGGAGTCACCTAGTGCAG” was tested, and the binding signal was 57300 fluorescence intensity (a.u.).
In the case of “ATTTGATTTGATCACAACACATTAGCTTGGTTGCTCCATGCGGAGTCACCTAGTGCAG”, the binding signal is reported as 41800 fluorescence intensity (a.u.).
In the case of “CTTTAATTGGTGCTTGTTAAACCTCTTAGTGCTTGTTAAACGGAGTCACCTAGTGCAG”, the binding signal is reported as 29200 fluorescence intensity (a.u.).
With “CGATTGATTGATTCTTGGTGCTCACTATCTCTAAATTGATCGGAGTCACCTAGTGCAG” the binding signal was 59600 fluorescence intensity (a.u.).
“TCTGTATGGTCTACTTGTTTGATTGATTGATAATTTTACACGGAGTCACCTAGTGCAG” was tested, and the binding signal was 22300 fluorescence intensity (a.u.).
“CCAAATTACAACAAATATAATTTTACTTAATCCAAAGTAACGGAGTCACCTAGTGCAG” was tested, and the binding signal was 8310 fluorescence intensity (a.u.).
“GATTTGATTTAAATCTTGAATAAATTTAATAAAATCCTATCGGAGTCACCTAGTGCAG” was tested, and the binding signal was 10000 fluorescence intensity (a.u.).
“ACGGTAATTAACGTTGATTACCATAATTAGCGGCGCATTGCGGAGTCACCTAGTGCAG” was tested, and the binding signal was 65200 fluorescence intensity (a.u.).
With “CTCATGATTTACGGCTGCTGGCCGCCGGGCTATTTAACCACGGAGTCACCTAGTGCAG” the binding signal was 10900 fluorescence intensity (a.u.).
In the case of “CCACCTCTAATGAAGAGGTGATTGCAACCATTCATCTCTTCGGAGTCACCTAGTGCAG”, the binding signal is reported as 12000 fluorescence intensity (a.u.).
With “CTTGATTGGATCAGGATCATTTGGCATGGTTTACAAGGGCCGGAGTCACCTAGTGCAG” the binding signal was 65100 fluorescence intensity (a.u.).
With “AATAACTGATGACTGTGAATGATTGATACGATGTAGTAGGCGGAGTCACCTAGTGCAG” the binding signal was 65300 fluorescence intensity (a.u.).
For “GCGCTGATACTTGTAATCAATCAACTCATCAGCATGGTCTCGGAGTCACCTAGTGCAG”, the binding signal was 26100 fluorescence intensity (a.u.).
“ATACTTGACAGGTTTTATGCATATAAGAAAATCTGTTTAACGGAGTCACCTAGTGCAG” was tested, and the binding signal was 7520 fluorescence intensity (a.u.).
With “AGGGAAAGTTGTGATTGAGGGAGGATGTTAGATAATGTTACGGAGTCACCTAGTGCAG” the binding signal was 10100 fluorescence intensity (a.u.).
In the case of “CATAAATTTTCCGTGCCAACTTTGATCATCCGTTTTATTTCGGAGTCACCTAGTGCAG”, the binding signal is reported as 5660 fluorescence intensity (a.u.).
“CAGAATTGAGAGTTCACATATCCTCAGTGGTCAGAGTTCACGGAGTCACCTAGTGCAG” was tested, and the binding signal was 6100 fluorescence intensity (a.u.).
With “ATGGTTGATTGCTTGATCAAGGCATGCATCACTTGCTATGCGGAGTCACCTAGTGCAG” the binding signal was 55800 fluorescence intensity (a.u.).
In the case of “TGGCCTTGATTTGCTTCCTGAATGTGCCTGCTTCCTTACACGGAGTCACCTAGTGCAG”, the binding signal is reported as 18100 fluorescence intensity (a.u.).
With “AGATAATTCTTACTAGATGATTATTGTATATGCTGCTATCCGGAGTCACCTAGTGCAG” the binding signal was 9000 fluorescence intensity (a.u.).
With “TTGCTAATGATGAATTAATTAGGCTTAATAAATTCGTCTCCGGAGTCACCTAGTGCAG” the binding signal was 28300 fluorescence intensity (a.u.).
“AGTGATTAATGAGACAAATAGTACTTTATTGTGACAAGTACGGAGTCACCTAGTGCAG” was tested, and the binding signal was 30900 fluorescence intensity (a.u.).
In the case of “TTCAATTTGATTTTGATTTTAGGTGAATCTATAGATATCACGGAGTCACCTAGTGCAG”, the binding signal is reported as 9990 fluorescence intensity (a.u.).
For “ATTTACCGCAACTGTAATTGAGATGGTTTTGAGATTTCATCGGAGTCACCTAGTGCAG”, the binding signal was 6850 fluorescence intensity (a.u.).
In the case of “TGGTAATTTTATGATTAAATTGACACTAACAAACTTATAGCGGAGTCACCTAGTGCAG”, the binding signal is reported as 57200 fluorescence intensity (a.u.).
For “TAATAATAATAATAATGCAAATTACCAAAATATAAGCCCACGGAGTCACCTAGTGCAG”, the binding signal was 6280 fluorescence intensity (a.u.).
With “TTATATTAATTGATGGTCATTATTGTTGGAGATTATATTGCGGAGTCACCTAGTGCAG” the binding signal was 60800 fluorescence intensity (a.u.).
In the case of “ACATATAATTGCCACGTCAGCGCCACATCAATGCCACGTGCGGAGTCACCTAGTGCAG”, the binding signal is reported as 23200 fluorescence intensity (a.u.).
“TTGATTTGAAAGGTACTACCTCTGTTTCAGGTTAGAAAGTCGGAGTCACCTAGTGCAG” was tested, and the binding signal was 3380 fluorescence intensity (a.u.).
“TATTTTCAATTATAGGTCTAATTGTTTTATTTAGGTGATTCGGAGTCACCTAGTGCAG” was tested, and the binding signal was 20500 fluorescence intensity (a.u.).
For “TTTAATTGAACTTGAGTGGTCCAGGTATTAAATGTGGGTCCGGAGTCACCTAGTGCAG”, the binding signal was 52200 fluorescence intensity (a.u.).
With “CATAATTACCAGACATGTTAAATTTAATATATGGATGTATCGGAGTCACCTAGTGCAG” the binding signal was 40800 fluorescence intensity (a.u.).
In the case of “GTCGATAAATTATTCGCGGCACAATTATTTGTGCCCCATTCGGAGTCACCTAGTGCAG”, the binding signal is reported as 5580 fluorescence intensity (a.u.).
With “CCAGATTGATGGCTATCATCAGGCCATGCTGTTCTCGTCTCGGAGTCACCTAGTGCAG” the binding signal was 59800 fluorescence intensity (a.u.).
With “CCTTGCAATCATTCATCAGAGGAGGAGTTCTACAGTGATGCGGAGTCACCTAGTGCAG” the binding signal was 3760 fluorescence intensity (a.u.).
“AATTGACAAAGATGAAACACATGTGGACTGGACTACTCGACGGAGTCACCTAGTGCAG” was tested, and the binding signal was 3660 fluorescence intensity (a.u.).
With “GGAAATATGTTAATTAAAATAATGCAACCCTAATCAGCAACGGAGTCACCTAGTGCAG” the binding signal was 10500 fluorescence intensity (a.u.).
In the case of “ATAAAATAAATGATAATTACATAAATTTCTTTAAATAAGACGGAGTCACCTAGTGCAG”, the binding signal is reported as 10900 fluorescence intensity (a.u.).
“AATGCTTGATTGCACTTCGCTGTTCAGTTCATCATGCCTACGGAGTCACCTAGTGCAG” was tested, and the binding signal was 27400 fluorescence intensity (a.u.).
For “TTACAGATTGGCCCCTGTATTTCTCTCTCTCGTCTCTCCTCGGAGTCACCTAGTGCAG”, the binding signal was 24800 fluorescence intensity (a.u.).
For “ATAATCCCTTGCGATTTATATTGAATTAATAGTTCTTGTTCGGAGTCACCTAGTGCAG”, the binding signal was 65000 fluorescence intensity (a.u.).
For “ACCCAAAATTAACTCTAAACTTAAGTTTCAAAATCTAAATCGGAGTCACCTAGTGCAG”, the binding signal was 7640 fluorescence intensity (a.u.).
With “ATTACGTAATTAATTAAAATACAAATTTCAGCATCCTTACCGGAGTCACCTAGTGCAG” the binding signal was 42300 fluorescence intensity (a.u.).
For “AGCCTAATTAATCCGTCATCAGCAAATGTTTATTGTAGCACGGAGTCACCTAGTGCAG”, the binding signal was 29700 fluorescence intensity (a.u.).
In the case of “CTCCCGTGCAGTTGCCAGTTGATTGGTTCAGCGTGGCTGCCGGAGTCACCTAGTGCAG”, the binding signal is reported as 9720 fluorescence intensity (a.u.).
“CATTGATTGGCCAGCCGAGGTCTAGCCTCAACCTAGCGTGCGGAGTCACCTAGTGCAG” was tested, and the binding signal was 54800 fluorescence intensity (a.u.).
With “CACATGTGATTGGGCCTCGAGCCTCAGCGTGCGTGCGCCCCGGAGTCACCTAGTGCAG” the binding signal was 20400 fluorescence intensity (a.u.).
With “ACTTCTATAATATATGTAAATTACCTTTTGGCTTTGCTGACGGAGTCACCTAGTGCAG” the binding signal was 4500 fluorescence intensity (a.u.).
“TATAGATTAGAGAATTAGTGGAGAACAAAATATAATAAAGCGGAGTCACCTAGTGCAG” was tested, and the binding signal was 5050 fluorescence intensity (a.u.).
